Bioassay records as filed in PubChem.
Most compounds without a hit are left out; they make up all but 19% or so of the library.
TGFb inhibitor: blocks TGF-b signaling. HepG2 CAGA-GFP TGF-b/SMAD3 reporter, GFP fluorescence, 18 h; TGF-beta stimulated, 500 pg/mL final. AID 588855. Potency, µM (highest dose often 46.1 µM), inactives show top-dose activity, negative = inhibition, most hits filed as inhibitors. hit rate 1.2% among 410,000; note: potency is the fitted concentration of half-maximal effect; % is set by controls: 0 for no effect and ±100 for the full control effect; nearly all actives have a fitted effect of over 65% in size
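Inhibition was scored as loss of TGF-beta-induced (500 pg/mL final, 18 hours, 37 degrees C) GFP in HEPG2 cells carrying a CAGA-GFP reporter, in DMEM with 1% FBS. Well GFP was summed per cell; Activity was normalised to unstimulated and stimulated DMSO wells, then concentration-response fitting.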
HepG2 tox-1: kills HepG2 cells in TGF-b inhibitor counter-screen | hit rate 0.76% among 410,000 | HepG2 CAGA-GFP viability, ATP luminescence, 18 h | Potency, µM (doses to about 46.1 µM), for inactives: top-dose activity change, negative = cytotoxicity, actives largely listed as cytotoxic; note: potency is the fitted concentration of half-maximal effect
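CellTiter-Glo luminescence gave cytotoxicity after 18 hours at 37 degrees C. The cells were HepG2 CAGA-GFP in 1% FBS DMEM, stimulated with 500 pg/mL TGF-beta after compound addition. %Activity was normalised to no-cell wells (complete cell-killing) and DMSO (no toxicity), and curves were fitted and classified.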
TDP1 cell noCPT: qHTS for Inhibitors of human tyrosyl-DNA phosphodiesterase 1 (TDP1): qHTS in cells in absence of CPT | DT40 Tdp1-/- hTDP1 cells, no CPT, ATP luminescence, 48 h | hit rate 15% among 420,000 | Potency, µM (series often up to 46.2 µM), for inactives: at the top dose activity change, negative = growth inhibition, hits mostly inhibitors; note: potency is the fitted concentration of half-maximal effect; % is set by controls: 0 for no effect and ±100 for the full control effect; nearly all actives have a fitted effect of over 55% in size
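Readout: luminescence from CellTiter-Glo after 30 min in the dark at RT. Cells: DT40 Tdp1-/- with stable hTDP1, 400/well. Exposure: compounds alone, ≥48 hr, 37 °C.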
IL1B secr inh: inhibitors of inflammasome signaling (IL-1 beta secretion); hit rate 4.7% among 360,000; AID 743279; THP-1 LPS/ATP IL-1B secretion, AlphaLISA, 16 h; active compounds read low; activity change, % at 57.5 µM; in the data active = activity change below about -50%; inconclusive = mostly about -30% to -49%; note: % is set by controls: 0 for no effect and ±100 for the full control effect
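THP-1 cells pretreated 1 hr with compounds (up to 57.5 uM final), then stimulated with LPS (250 ng/mL final) plus ATP (1.25 mM final); secreted IL-1B measured by AlphaLISA after 16 hr, decreased signal indicating inhibition.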
ASM inhibitor: human S-ASM enzyme inhibition | P17405 | placental ASM, HMU-PC fluorogenic substrate, 60 min | Potency, µM (titrated, usually from 57.5 µM), without a hit: at the highest dose activity change, negative = inhibition, hits mostly inhibitors | hit rate 0.006% among 340,000 | AID 504937; note: potency is the fitted concentration of half-maximal effect
Target sequence (P17405 47-631 limits assumed): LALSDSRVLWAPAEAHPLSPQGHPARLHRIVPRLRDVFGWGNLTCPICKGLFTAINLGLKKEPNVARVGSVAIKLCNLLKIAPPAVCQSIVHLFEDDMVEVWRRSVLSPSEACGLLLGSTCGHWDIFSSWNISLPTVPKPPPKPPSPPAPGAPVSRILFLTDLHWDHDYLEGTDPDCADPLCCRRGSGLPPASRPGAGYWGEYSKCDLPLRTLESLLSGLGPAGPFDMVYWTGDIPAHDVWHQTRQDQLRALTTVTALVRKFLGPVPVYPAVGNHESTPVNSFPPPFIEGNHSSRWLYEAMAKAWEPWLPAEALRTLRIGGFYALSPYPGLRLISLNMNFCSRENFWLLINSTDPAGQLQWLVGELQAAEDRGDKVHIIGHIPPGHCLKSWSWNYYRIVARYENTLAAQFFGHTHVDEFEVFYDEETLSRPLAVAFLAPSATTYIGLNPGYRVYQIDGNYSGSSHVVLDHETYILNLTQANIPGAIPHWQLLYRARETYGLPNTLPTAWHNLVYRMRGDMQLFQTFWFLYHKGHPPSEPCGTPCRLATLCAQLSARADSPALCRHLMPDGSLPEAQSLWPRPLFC
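Fluorescence read-out (Ex 386 nm, Em 447 nm) after stopping the reaction at pH 10. Enzyme: ASM from human placenta; substrate HMU-PC0, 9 uM final; 60 min, 37 °C. Compound preincubation 10 min, ambient temperature.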
TDP1 cell CPT: growth inhibition of DT40 Tdp1-/-;hTDP1 cells with camptothecin (screen for TDP1 inhibitors); chicken DT40 Tdp1-/-;hTDP1 cells + 20 nM CPT, ATP luminescence, 48 h; Potency, µM (highest dose often 46.2 µM), inactives show top-dose activity change, negative = growth inhibition, most hits filed as inhibitors; hit rate 12% among 420,000; note: potency is the fitted concentration of half-maximal effect; % is set by controls: 0 for no effect and ±100 for the full control effect; nearly all actives have a fitted effect of over 55% in size
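Chicken DT40 Tdp1-/- cells complemented with human TDP1, 400 cells/well, exposed to compounds plus 20 nM camptothecin for at least 48 h at 37 C; viability read as ATP content by CellTiter-Glo luminescence.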
TGFb CAGA inh: TGF-b pathway inhibition, cherry-pick retest | shares compounds with TGFb inhibitor | HepG2 CAGA-GFP TGF-b reporter, GFP fluorescence, 18 h; cells stimulated with TGF-beta, 500 pg/mL | Potency, µM (doses to about 46.1 µM), for the others: at the highest dose activity, negative = inhibition, hits mostly inhibitors | hit rate 63% among 1,600 | AID 720534; note: potency is the fitted concentration of half-maximal effect; % is set by controls: 0 for no effect and ±100 for the full control effect; nearly all actives have a fitted effect of over 65% in size
HepG2 tox-2: toxic to HepG2 cells in TGF-b counterscreen | shares compounds with TGFb inhibitor | HepG2 CAGA-GFP viability, ATP luminescence, 18 h; cells stimulated with TGF-beta, 500 pg/mL | Potency, µM (highest dose often 46.1 µM), inactives show top-dose activity, negative = cytotoxicity, hits mostly inhibitors | hit rate 27% among 1,600 | AID 720535; note: potency is the fitted concentration of half-maximal effect; % is set by controls: 0 for no effect and ±100 for the full control effect; nearly all actives have a fitted effect of over 70% in size
TGFb CCL64 inh: TGF-b inhibition, CCL64 orthogonal assay. Potency, µM (highest dose often 46.1 µM), inactives show at the highest dose activity, negative = inhibition, hits mostly inhibitors. hit rate 41% among 1,600. shares compounds with TGFb inhibitor. CCL64 CAGA-GFP reporter, TGF-b stimulated, GFP fluorescence, 18 h; note: potency is the fitted concentration of half-maximal effect; nearly all actives have a fitted effect of over 65% in size
COP TGFb inh: TGF-b inhibition validated with COP promoter; shares compounds with TGFb inhibitor; Potency, µM (titrated, usually from 46.1 µM), without a hit: at the top dose activity, negative = inhibition, usual class: inhibitors; HepG2 COP-GFP TGF-b reporter, GFP fluorescence, 18 h; cells stimulated by added recombinant TGF-beta; hit rate 3% among 1,600; note: potency is the fitted concentration of half-maximal effect; nearly all actives have a fitted effect of over 70% in size
Numbers without * were called inactive; ? = inconclusive; / = not tested or not shown. Unless noted, calls come from the whole dose curve; as a rule, active = well fitted curve in the direction sought with a large enough effect; inconclusive = small, poorly fitted or top-dose-only effect, or another doubt; inactive = no such curve, though single readings can be large; an effect the other way counts as inactive or inconclusive.

SMILES | TGFb inhibitor | HepG2 tox-1 | TDP1 cell noCPT | IL1B secr inh | ASM inhibitor | TDP1 cell CPT | TGFb CAGA inh | HepG2 tox-2 | TGFb CCL64 inh | COP TGFb inh
CCCn1c(C(C)Nc2nc(-c3ccc(C)cc3)cs2)nc2ccccc21 (stereo not drawn) | 11µM* | -16% | ? | 9 | 54% | ? | ? | ? | ? | 43%
COc1ccc(CNC(=O)CSc2n[nH]c(N)n2)cc1 | 1% | 10% | -25% | 24 | -1% | 13% | / | / | / | /
O=C(Nc1cccc(S(=O)(=O)Nc2ccccc2Cl)c1)c1ccc(Cl)nc1 | 13µM* | -29% | 15µM* | 7 | -5% | 12µM* | 8.2µM* | -15% | -2% | 10%
COc1cc(C(=O)N/N=C(\C)c2ccccn2)cc(OC)c1OC | 1.3µM* | -2% | 8.2µM* | 32 | 1% | 12µM* | 7.3µM* | -17% | 3.7µM* | -11%
CC1(C)Cc2ccccc2C2=NNC(=O)C2=N1 | 3.2µM* | -89% | 10µM* | -100* | -2% | 16µM* | 4.6µM* | 7.3µM* | ? | 12µM*
O=C(O)c1cccc2cc(-c3ccccc3)oc(=O)c12 | 10% | 14% | 13% | -23 | 81% | -3% | / | / | / | /
Clc1nc(Cl)nc(N(c2ccccc2)c2ccccc2)n1 | ? | -46% | 2% | 1 | 3% | -8% | ? | ? | ? | 36%
C=C(C)c1cccc(C(C)(C)NC(=O)Nc2nnc(C(C)C)s2)c1 | 8.9µM* | 8% | ? | 65 | -4% | ? | ? | 0% | -6% | -1%
Cc1ccc(NS(=O)(=O)c2ccc(OCC(=O)Nc3cccc([N+](=O)[O-])c3)c(C)c2)cc1 | 11µM* | -20% | ? | ? | -19% | ? | -78% | -25% | 10% | 37%
O=C(c1ccc(Br)cc1)N(Cc1nc2ccccc2c(=O)[nH]1)C1CCCC1 | 11µM* | -13% | 18µM* | ? | -5% | ? | 23µM* | -25% | -10% | 19%
NNC(=O)CNC(c1ccccc1)c1cc(Br)ccc1NC(=O)c1ccccc1Br (stereo not drawn) | -13% | -10% | -6% | -24 | -3% | -5% | / | / | / | /
CC(Nc1ccccc1CO)C(=O)Nc1cccc(Cl)c1Cl (stereo not drawn) | 4µM* | -32% | -1% | -2 | -2% | 2% | 5.2µM* | 2.1µM* | -20% | -15%
COc1cc(C2c3cc4c(cc3OC(NCc3ccccc3)C2C)OCO4)cc(OC)c1OC (stereo not drawn) | 2.8µM* | -105% | 1.5µM* | 15 | 1% | 1.2µM* | 7.3µM* | 0% | ? | -16%
CN(C)CC(C)(C)CNC(C(=O)Nc1ccc(Cl)cc1C(F)(F)F)c1ccccc1 (stereo not drawn) | 1% | -10% | -12% | ? | 0% | -16% | / | / | / | /
CCc1ccc(S(=O)(=O)c2cn(C)c3cc(N4CCOCC4)c(F)cc3c2=O)cc1 | 16% | 11% | -29% | / | / | -29% | / | / | / | /
O=C(O)C(c1ccccc1)C(c1ccccc1)c1ccccc1 (stereo not drawn) | -10% | 2% | -2% | 57 | -1% | -9% | / | / | / | /
Cc1cc(C)cc(NS(=O)(=O)c2ccc(-c3cnc(C4CC4)o3)cc2)c1 | 7.9µM* | -108% | 0.82µM* | 24 | 0% | 0.82µM* | 8.2µM* | ? | 5.2µM* | 15%
O=C(CCN1C(=O)c2ccccc2C1=O)Nc1ccccc1C(F)(F)F | 21% | -2% | 0% | 18 | 1% | -11% | / | / | / | /
O=[N+]([O-])c1ccc(N2CCN(Cc3ccccc3)CC2)c2c1no[n+]2[O-] | 3.2µM* | 3.5µM* | 0.26µM* | -87* | / | 0.16µM* | ? | 4.1µM* | 5.2µM* | ?
COc1ccc(OC)c2sc(NC(=O)CCS(=O)(=O)c3ccccc3)nc12 | ? | 21% | 4.6µM* | -21 | -5% | 5.2µM* | 2.3µM* | 16µM* | 4.6µM* | -3%
CCc1ccc(-c2cc(C(=O)NCc3ccccn3)c3ccccc3n2)cc1 | 0% | -10% | ? | ? | 39% | ? | / | / | / | /
CC(Oc1ccccc1F)C(=O)NNC(=O)CCS(=O)(=O)c1ccccc1Cl (stereo not drawn) | -20% | -26% | 12% | 16 | 1% | 2% | / | / | / | /
CNC(=S)N/N=C/c1cc(C)n(-c2ccc(Cl)c(Cl)c2)c1C | 13µM* | -3% | ? | -8 | ? | 23µM* | 21µM* | ? | ? | 34%
CCc1ccccc1N1CCN(S(=O)(=O)c2cc(OC)ccc2OC)CC1 | ? | -3% | -28% | -7 | -5% | -7% | 26µM* | ? | ? | 27%
COc1cc(O)c(C(CC(=O)N2CCCC2)c2cc(OC)c(OC)c(OC)c2)c(OC)c1 (stereo not drawn) | 31% | 19% | -5% | 1 | 4% | -6% | 5% | 1% | -13% | -7%
CN(CCC#N)C(=O)CC1(Cc2ccccc2)CCOC(C)(C)C1 (stereo not drawn) | -1% | 0% | 4% | 5 | 4% | -11% | / | / | / | /
